SMILES strings stand for the structures. About 3,700 (1%) of roughly 360,000 compounds were called active. Rule as the data show it: active = activation above about 30%; inactive = the rest. The list comes from a sample in which actives are over-represented; it also holds similar structures and randomly drawn compounds.

D(1A) dopamine receptor (Homo sapiens), sequence (P21728 whole entry, looked up): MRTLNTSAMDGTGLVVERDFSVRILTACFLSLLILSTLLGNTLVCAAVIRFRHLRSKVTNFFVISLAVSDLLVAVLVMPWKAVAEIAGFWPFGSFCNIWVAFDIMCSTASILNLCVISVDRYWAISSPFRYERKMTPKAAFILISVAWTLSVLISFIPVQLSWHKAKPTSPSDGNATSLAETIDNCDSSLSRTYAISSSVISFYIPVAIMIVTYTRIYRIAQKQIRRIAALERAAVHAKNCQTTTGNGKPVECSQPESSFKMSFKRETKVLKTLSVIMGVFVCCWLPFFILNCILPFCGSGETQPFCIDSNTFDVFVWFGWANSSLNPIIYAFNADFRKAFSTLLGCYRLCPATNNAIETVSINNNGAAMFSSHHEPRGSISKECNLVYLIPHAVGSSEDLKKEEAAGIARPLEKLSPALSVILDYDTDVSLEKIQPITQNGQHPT

In this experiment the target is D(1A) dopamine receptor (Homo sapiens) (UniProt P21728). Nature of the experiment: Allosteric Agonists of the Human D1 Dopamine Receptor: qHTS. Also: 0% is about no effect. The note with it: HEK293 T-REx D1 cells, calcium flux, agonist mode; at 2 µM; active compounds read high. The source says:
NIH Chemical Genomics Center [NCGC] NIH Molecular Libraries Probe Centers Network [MLPCN] MLPCN Grant: NS064831-01 Assay Submitter (PI): David Sibley Dopamine receptors (DARs) are involved in the etiology and/or therapy of a number of neuropsychiatric and endocrine disorders. For instance, all receptor-based antiparkinsonian drugs work via stimulating the D1 DAR subtype whereas all FDA-approved antipsychotic agents are antagonists of this receptor. […] There are three different types of allosteric modulators that we are seeking, two of which will stimulate or augment receptor signaling, allosteric agonists and potentiators, while the third, allosteric antagonists, will attenuate receptor signaling. The present primary screening assay measures compound agonism by tracking calcium flux in a […], inducible Hek293 Trex D1 cell line.
Freshly passaged cells are plated in 1536 well black, clear bottom plates at a density of 4000 cells/well in 3 ul of complete media containing 1x tetracycline inducer. After an overnight incubation at […] in 5% CO2, cells are loaded with 2 ul of the no wash Calcium Assay Kit (ABD Bioquest) and incubated at room temperature for 30 to 90 minutes. Agonist read: A 10 cycle (1 second/cycle) baseline measurement is taken and then the FDSS online 1536 pintool delivers 23 nl of compound library (as well as dopamine controls) to the plate. The plate is measured for kinetically at 1 cycle/sec for 180 seconds and is considered to be the agonist portion of the assay (eg, compounds which activate a positive calcium response during this portion are flagged as potential agonists). Following the 180 second read, 1 ul of either an EC20 (positive modulation assay) or EC80 (negative modulation assay) is delivered by an onboard pipette head. Measurements are taken kinetically for an additional 180 seconds.
(In qHTS, concentration-response curves come from the screen itself.)
For the compound `O=C(NCc1cc(C(F)(F)F)cc(C(F)(F)F)c1)C1CC(c2cccc(F)c2)=NO1` (stereo not drawn), the activation was 44.2% (active).
For `COc1ccc(CNC(=O)C2CC(c3ccc(C(F)(F)F)cc3)=NO2)cc1` (stereo not drawn), the activation is 16.3% (inactive).
Then `COc1ccc(C2=NOC(C(=O)NCc3ccco3)C2)cc1OC` (stereo not drawn), with 1.23% (inactive); and `Cc1ccc(N(CC(=O)NCc2ccc(Cl)cc2)S(=O)(=O)N(C)C)cc1`, with -0.642% (inactive).
Then `Cn1c(=O)c(C(=O)O)nn(-c2ccccc2)c1=O`, with 1.73% (inactive); and `COc1cccc(NC(=O)CSC2=Nc3ccccc3C3=NC(CC(=O)NC4CCCCC4)C(=O)N23)c1` (stereo not drawn), with 0.2% (inactive); and `CCCN(CCC)C(=O)C1CCCN(c2ncnc3c2nc2n3CCCCC2)C1` (stereo not drawn), with -0.793% (inactive).
Then `COc1ccc(NC(=O)N2CCCn3nc(C)cc32)cc1OC`, with -0.666% (inactive).
For `Cc1ccc(-c2nc(CS(=O)CC(=O)NC3CCCC3)c(C)o2)cc1` (stereo not drawn), the activation is -0.511% (inactive).
Then `Cc1cccc(-c2nc(CS(=O)CC(=O)NC(C)CCc3ccccc3)c(C)o2)c1` (stereo not drawn), with 33.5% (active).
Consider `COc1ccc(CNC(=O)CS(=O)Cc2nc(-c3cccc(C)c3)oc2C)cc1` (stereo not drawn), for which the activation was 3.98% (inactive).
The value for `Cc1ccc(-c2nnc(Nc3cccc(Br)c3)c3ccccc23)cc1S(=O)(=O)NCC1CCCO1` (stereo not drawn) was 3.26% (inactive); that for `Cc1cc(OCC(=O)N(C)c2c(N)n(Cc3ccccc3)c(=O)[nH]c2=O)c(C(C)C)cc1Cl` was -0.311% (inactive).
For the compound `Cc1nc2c(c(=O)n1Cc1ccco1)c1nc3ccccc3nc1n2Cc1ccccc1`, the activation was 0.836% (inactive).
On to `Cc1cc2nc3c(=O)n(Cc4ccccc4)c(=O)[nH]c3nc2cc1N`, for which the activation is 368% (active).
On to `CCOCCCNC(=O)c1c(NC(=O)Cc2coc3ccc(C)cc23)sc2c1CCC2`, for which the activation was 6.68% (inactive).
As for `Cc1ccc2nc(/C(C#N)=C/c3ccc(-c4ccc(C(=O)OC(C)C)cc4)o3)[nH]c2c1`, the activation is 165% (active).
Take `Cc1ccc2nc(/C(C#N)=C/c3ccccc3F)[nH]c2c1`: the activation is -1.08% (inactive).
The value for `CCOC(=O)c1ccc(-c2ccc(/C=C(\C#N)C(=O)Nc3ccc(C)cc3)o2)cc1` was 6.86% (inactive); that for `O=C(Nc1c(C(=O)N2CCN(c3ccc(F)cc3)CC2)oc2ccccc12)c1ccco1` was 3.39% (inactive); that for `COC(=O)c1cc(S(=O)(=O)N2CCN(c3cc(Cl)ccc3C)CC2)c[nH]1` was 6.55% (inactive).
Then `O=C(O)C(c1ccccc1)N1C(=O)/C(=C\c2ccc(-c3cccc(Cl)c3)o2)SC1=S` (stereo not drawn), with 33.5% (active); and `CN=C1S/C(=C\c2ccc(Sc3ccc(Cl)cc3)o2)C(=O)N1C`, with -0.0809% (inactive); and `O=C(NC(=S)Nc1cc(C(F)(F)F)ccc1N1CCOCC1)c1ccc(-c2cccc(Cl)c2)o1`, with 4.39% (inactive).
Then `S=C(Nc1ccc(Br)cc1Cl)NC1CCN(Cc2ccccc2)CC1`, with 30.9% (active); and `Cc1cc(Br)ccc1NC(=O)Cn1cnc2sc(C)c(S(=O)(=O)N3CCN(C)CC3)c2c1=O`, with 2.4% (inactive); and `CCOc1ccc(CNC(=O)c2ccc3c(c2)nnn3C2CCCC2)cc1`, with 1.9% (inactive).
Turning to `O=C(Cn1c(COc2ccccc2)nc2ccccc21)Nc1cc(Cl)c(Cl)cc1Cl`, the activation was -0.172% (inactive).
The value for `COc1c(F)c(F)c(C(=O)O)c(Nc2ccccc2C)c1F` was 1.04% (inactive); that for `COc1cccc(C(=O)NC2=NC(c3ccc(N(C)C)cc3)CC(=O)N2)c1` (stereo not drawn) was -0.763% (inactive); that for `O=S(=O)(Nc1cccc2cccnc12)c1cccc2cccnc12` was 23.3% (inactive).
Regarding `Cc1ccc(C)c(NC(=O)C2CCCN(S(=O)(=O)c3cn(C)cn3)C2)c1` (stereo not drawn), the activation is -0.383% (inactive).
The value for `Cc1c(CCOC(=O)c2cc([N+](=O)[O-])ccc2Cl)sc[n+]1CCCCS(=O)(=O)[O-]` was 2.52% (inactive); that for `Cc1[nH]c2ccccc2c1C(c1ccccc1)c1cccs1` (stereo not drawn) was 0.783% (inactive).
With `COc1cc(OC)cc(C(=O)Nc2cc3nn(-c4ccccc4)nc3cc2Cl)c1`, the activation is 0.0669% (inactive).
Regarding `COc1ccc(-n2c(=O)c3sc4ccccc4c3n(CC(=O)Nc3cccc(C)c3)c2=O)cc1`, the activation is 8.8% (inactive).
With `CCc1ccccc1NC(=O)Cn1c(=O)n(CC2CCC(C(=O)NCCc3ccccc3)CC2)c(=O)c2ccccc21` (stereo not drawn), the activation was -1.58% (inactive).
The value for `COc1ccccc1S(=O)(=O)c1c(C)cc(C)[nH]c1=O` was 3.01% (inactive); that for `COc1ccccc1NC(=O)C(=O)c1cc(C)n(-c2ccccc2F)c1C` was 1.84% (inactive); that for `COc1cc(CNCCSc2nnnn2C)ccc1OCc1ccc(Cl)cc1Cl` was 48.2% (active).
The value for `O=C(CNC(=O)c1ccc(Cl)cc1Cl)OC(C(=O)Nc1cc(C(F)(F)F)ccc1Cl)c1ccccc1` (stereo not drawn) was 6.6% (inactive); that for `O=C(C[n+]1cc(Br)cc2ccccc21)c1ccc(F)cc1` was 39.6% (active); that for `Cc1ccc(C(C)(C)C)c(OCCCCN2CCCC2)c1` was 8.62% (inactive).
With `CCc1ccc2nc(N(CCCN(C)C)C(=O)c3ccc4c(c3)OCCO4)sc2c1`, the activation was 53.9% (active).
The value for `CC(=O)c1cccc(NC(=O)CSc2nc3c(c(=O)[nH]2)CCC3)c1` was 1.96% (inactive); that for `CCOc1ccc(CNC(=O)c2cc(=O)[nH]c3ccc(S(=O)(=O)N4CCCCC4)cc23)cc1` was -3.81% (inactive).
As to `CCOc1ccc(CCNC(=O)c2c(C)oc3ncn(C)c(=O)c23)cc1`, the activation is 0.93% (inactive).
Regarding `CCc1cccc(NC(=O)CN(c2ccc(C)c(C)c2)S(=O)(=O)c2ccsc2C(=O)OC)c1`, the activation is 3.48% (inactive).
As to `N#Cc1nc(Nc2cccc(Cl)c2)nc(NC2CCCC2)n1`, the activation is 4.33% (inactive).
For `COc1ccc(NC(=O)C2CCCN(S(=O)(=O)c3c(C)[nH]c(=O)[nH]c3=O)C2)c(OC)c1` (stereo not drawn), the activation was 3.17% (inactive).
Then `CCOC(=O)c1cc(-c2ccccc2)n(CCC(=O)Nc2ccccc2CC)c1C`, with 5.65% (inactive); and `C/C(=C/c1ccccc1)C(=O)N1CCN(c2ccccc2)CC1`, with 0.356% (inactive); and `COC1=C/C(=C/c2c(N)n3nc(CC(=O)N4CCOCC4)sc3nc2=O)C=CC1=O`, with 8.23% (inactive).
`Cc1ccc2nsnc2c1NC(=O)c1ccccc1[N+](=O)[O-]`: the activation was 6.33% (inactive).
The value for `COC(=O)c1sc(-c2ccc(C(C)(C)C)cc2)cc1NC(=O)/C=C/C(=O)O` was 33% (active).
Turning to `Cc1ccc(Cl)cc1N1CCN(C(=O)c2cccc3c(=O)c(C)c(-c4ccccc4)oc23)CC1`, the activation was 34.3% (active).
Then `COc1ccc(-c2onc3ccc(C(C)=O)cc23)cc1`, with 68% (active); and `COc1ccc(Cl)cc1NC(=O)CSc1nc(=O)[nH]c2c1CCCC2`, with 6.85% (inactive).

The values above are taken from PubChem BioAssay AID504660 (National Center for Advancing Translational Sciences (NCATS), 2011).
